The list is not random: actives were taken first. Their share in the collection is about 3.5%.
FBW7 act: FBW7 E3 ligase activators, primary screen, biochemical, AlphaScreen, human. AlphaScreen FBW7–phospho-cyclin E peptide binding, activator screen. normalized activity (activation), % at 26.1 µM. 650,000 tested, 0.13% active. AID 1259310, 2017; in the data active = normalized activity above about 1.9%;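 note: purified mutant Fbw7 with reduced substrate affinity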
Target sequence (Q969H0 whole entry, looked up): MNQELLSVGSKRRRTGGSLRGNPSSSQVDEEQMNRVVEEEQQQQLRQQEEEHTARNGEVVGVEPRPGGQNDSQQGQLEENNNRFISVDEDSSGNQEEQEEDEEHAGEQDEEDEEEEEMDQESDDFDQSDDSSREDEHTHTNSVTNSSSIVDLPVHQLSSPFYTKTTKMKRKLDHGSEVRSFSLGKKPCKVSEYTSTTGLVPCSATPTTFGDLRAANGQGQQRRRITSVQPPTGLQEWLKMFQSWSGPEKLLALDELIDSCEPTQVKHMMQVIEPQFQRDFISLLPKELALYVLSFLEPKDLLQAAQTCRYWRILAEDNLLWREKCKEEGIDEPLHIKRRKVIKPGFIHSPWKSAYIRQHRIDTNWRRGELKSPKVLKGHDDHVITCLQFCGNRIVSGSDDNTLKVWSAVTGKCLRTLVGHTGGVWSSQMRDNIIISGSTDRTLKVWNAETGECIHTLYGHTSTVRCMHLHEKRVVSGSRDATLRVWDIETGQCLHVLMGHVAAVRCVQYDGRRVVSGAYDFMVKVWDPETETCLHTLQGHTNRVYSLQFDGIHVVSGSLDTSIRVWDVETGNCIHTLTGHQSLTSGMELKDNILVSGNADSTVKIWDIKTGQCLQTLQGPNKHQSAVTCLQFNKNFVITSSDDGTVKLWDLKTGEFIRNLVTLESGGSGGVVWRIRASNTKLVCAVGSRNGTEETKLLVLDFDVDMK
TEAD-YAP block: TEAD-YAP interaction inhibition, primary screen, TEAD-YAP interaction inhibitor project, luminescence, HEK-TIYL cells; TEAD-Gal4/YAP UAS-luciferase luminescence; inhibition, % at 9.12 µM; 640,000 tested, 1.4% active; in the data active = inhibition above about 32%
GPR151 activ: activators of human GPR151, primary screen, cell-based, PathHunter beta-arrestin, luminescence; G-protein coupled receptor 151 (Homo sapiens), Q8TDV0; PathHunter beta-arrestin GPR151 cells; activation, % at 11.2 µM; 650,000 tested, 1% active; AID 1508602, 2020; in the data active = activation above about 4.9%
MITF primary: MITF inhibitors, primary screen, biochemical, AlphaScreen, human; Microphthalmia-associated transcription factor (Homo sapiens), O75030; AlphaScreen MITF homodimerization, bead proximity signal; inhibition, % at 2.6 µM; 650,000 tested, 0.91% active; in the data active = inhibition above about 50%
Hits are given with their value; n = inactive; ! = repeats disagree.

SMILES | FBW7 act | TEAD-YAP block | GPR151 activ | MITF primary
O=CC1=C(N2CCOCC2)/C(=C/c2ccc(Cl)cc2)CCC1 | n | n | n | n
O=C(NC1CCCCCC1)c1ccc2c(=O)n(-c3ccccc3)c(=O)[nH]c2c1 | n | n | n | n
CCOc1ccc(-n2c(/C=C/c3cccc([N+](=O)[O-])c3)nc3ccccc3c2=O)cc1 | n | n | n | n
COC(=O)c1ccc(C(=O)N2CCC[C@@H]3CN(S(=O)(=O)C(C)C)CC[C@H]32)cc1 | n | n | n | n
CCC(=O)N(CCCO)Cc1cc2ccc(C)cc2[nH]c1=O | n | 36 | n | n
CCCNC(=O)C/C(C)=N/NC(=O)c1ccc(OC)c(OC)c1 | n | 34 | n | n
Nn1cnnc1N/N=C/c1ccc(O)c(O)c1 | n | n | n | 88
CCOC(=O)CSc1nc2c(sc(=S)n2-c2ccc(Cl)c(C)c2)c(=O)n1-c1ccccc1OC | 2.1 | n | n | n
COCC(=O)N(C)C(Cc1ccc(F)cc1)C1CCN(C(=O)c2cnsn2)CC1 (stereo not given) | n | n | n | n
COC1OC(=O)C(Cl)=C1N1CCOCC1 (stereo not given) | n | n | n | n
Cc1ccc(NC(=S)N(Cc2ccccc2)Cc2cccs2)cc1Cl | n | 35.9 | n | n
CCOc1ccc(C2Oc3c(cc(Br)cc3OC)C=C2[N+](=O)[O-])cc1OC (stereo not given) | n | 62.0 | n | n
O=C1CCCN1c1ccc(S(=O)(=O)Nc2ccc(Cl)c(Cl)c2)cc1 | n | 46 | n | n
CC(=O)Nc1ccc(Nc2ncnc3nc(-c4ccc(N5CCOCC5)nc4)[nH]c23)cc1 | n | n | n | n
O=C(COc1ccc(Br)cc1Cl)Nc1ncn[nH]1 | n | 46.2 | n | n
O=C(O)C(Cc1ccccc1)N1C(=O)C2CCCCC2C1=O (stereo not given) | 2.6 | n | n | n
CCOC(=O)c1c(N)sc(C(=O)Nc2ccccc2C)c1C | n | n | n | n
O=C(Cc1cn(-c2ccc(N3CCOCC3)nn2)c2ccccc12)NCCCN1CCCC1=O | n | n | n | n
CCc1ccc(NC(=O)COCc2cc(-c3ccc4c(c3)OCO4)on2)cc1 | n | n | n | n
COc1cc([N+](=O)[O-])cc(/C=N/NC(=O)c2cc(-c3ccccc3)n[nH]2)c1O | n | n | n | n
COc1cc(NC(=O)c2cccc(-c3ccc(N4CCOCC4)nc3)c2)cc(OC)c1OC | n | n | n | n
Cc1cc(=O)oc2cc(OCC(O)Cn3c(C)nc4ccccc43)ccc12 (stereo not given) | n | 50 | n | n
COc1ccc(S(=O)(=O)Nc2cc(F)ccc2C)cc1 | n | 52 | n | n
O=C(Nc1ccc(Nc2cc(-n3ccnc3)ncn2)cc1)c1cccc2ccccc12 | n | 34 | n | n
CCOC(=O)c1sc2nc(SCC(=O)NC3CCCCC3)n(Cc3ccccc3Cl)c(=O)c2c1C | n | n | n | n
SMILES | FBW7 act | TEAD-YAP block | GPR151 activ | MITF primary
COc1cccc(/C=N/NC(=O)c2ccn(C)n2)c1O | n | n | n | n
COc1ccc(NC(=O)NCc2noc3ccccc23)c(OC)c1 | n | n | n | n
Cc1cc2nc3cc(N)c(C)cc3cc2cc1N | n | 72.5 | n | n
CCOc1ccc(S(=O)(=O)Nc2cc(C)ccc2OC)cc1 | n | 53 | n | n
CCCCn1c(CNc2ccc(C)cc2)nnc1SCC(=O)OC | n | n | n | n
COc1ccc(/C=C(\C#N)C(=O)Nc2ccc(N(C)C)cc2)cc1 | n | n | n | n
CCc1cc2c(NCCc3ccccc3)ncnc2s1 | n | 36.2 | n | n
NC(=O)N/N=C/c1c2ccccc2cc2ccccc12 | 2.0 | n | n | n
CCCC1(CCC)NC(=O)N(CC(=O)Nc2ccc(F)cc2)C1=O | n | n | n | n
O=C(N/N=C/c1cc([N+](=O)[O-])ccc1O)c1ccccc1[N+](=O)[O-] | n | n | n | 69
O=C(Nc1c2c(nn1-c1ccc(F)cc1)CSC2)c1cc([N+](=O)[O-])ccc1Cl | n | 86 | n | n
CC(=O)Nc1ccc(Nc2nc(Nc3ccccn3)nc3c2ncn3-c2ccsc2)cc1 | n | 45 | n | n
CN1CCN(C(c2ccc(F)cc2)c2nnnn2C2CCCC2)CC1 (stereo not given) | n | n | n | n
CCOC(=O)C1=C(C)Nc2cc(C(F)(F)F)ccc2S1 | n | n | n | n
CCOC(=O)c1ccc(-n2c(C)cc(/C=N/Nc3ccccn3)c2C)cc1 | n | n | n | n
O=C1CCCN1CCCNc1nc(Nc2ccc(-n3ccnc3)cc2)nc2c1ncn2-c1ccccc1 | n | 52 | n | n
CCOc1ccc(N(Cc2cc3cc(C)ccc3[nH]c2=O)S(C)(=O)=O)cc1 | n | n | n | n
CC1Cc2ccccc2N1C(=O)CSc1nnc(-c2ccccc2)n1C (stereo not given) | n | n | n | n
O=C(/C=C/c1ccccc1)N1CCc2ccccc21 | n | 66 | n | n
COc1ccc(NC(=O)c2cc(-c3ccccc3F)no2)cc1OC | n | n | n | n
Cc1c(/C=N/NC(=O)CCc2ccc(S(=O)(=O)N3CCOCC3)cc2)cc(C#N)n1C | n | n | n | n
CC(C)(C)c1nnc(N/N=C/c2ccccc2O)[nH]c1=O | n | 82 | n | 96
CCOc1ccc2nc(-c3ccc(N)cc3)sc2c1 | n | 35 | n | n
O=c1nc(SCc2cccc3ccccc23)c2c(n1CCCO)CCCC2 | n | n | n | n
O=[N+]([O-])c1ccc(Cl)c(-n2cnnn2)c1 | n | 59.2 | n | n
SMILES | FBW7 act | TEAD-YAP block | GPR151 activ | MITF primary
COc1ccc(-c2nc(C(N)=O)c3[nH]c(=O)n(-c4ccc(F)cc4)c3n2)cc1 | n | 36.2 | n | n
Cc1cc(C2=NNC(=Nc3ccccc3)SC2)c(C)n1CC1CCCO1 (stereo not given) | n | 54 | n | n
CC(=O)c1ccc(N2CCN(CC(=O)Nc3ncc(C)s3)CC2)cc1 | n | n | n | n
Cc1cc(C)nc(/N=C(\N)Nc2ccc(CC(=O)OC(C)C)cc2)n1 | n | 40.0 | n | n
Cc1ccc(C(=O)Nc2ncc([N+](=O)[O-])s2)cc1 | n | 82.0 | n | n
CCOC(=O)c1oc2ccccc2c1NC(=O)CCN(CC)CC | n | n | n | n
O=C(O)c1cccc(N/N=C/c2cc(Br)cs2)c1 | n | 38 | n | n
COc1cccc(NC(=O)CN2CCN(Cc3nc(-c4ccc(F)cc4)cs3)CC2)c1 | n | 33 | n | n
O=C(C1CCN(S(=O)(=O)c2ccc(F)cc2)CC1)N1CCCCC1 | n | n | n | n
CN1CCN(Cc2cc(Cl)c(O)c3ncccc23)CC1 | n | 90 | n | 98
CCOC(=O)/C(=C/Nc1ccccc1C#N)NC(=O)c1ccc([N+](=O)[O-])cc1 | n | n | n | n
O=C(C1CCN(Cc2cc(Cl)ccc2O)CC1)N1CCN(Cc2ccccc2)CC1 | n | n | n | 59
CC(C)(C)c1ccc(C(=O)Nc2ncc(Cc3ccc(F)cc3)s2)cc1 | n | n | n | n
N#Cc1ccc(OCC(O)CN2CCC(c3nc4ccccc4s3)CC2)cc1 (stereo not given) | n | n | n | n

Screening data (PubChem)
